Reference: PubChem BioAssay (NCATS)
Several values for one entry are separate records, joined by “and”; a condition that tells them apart may be missing. Identical values can stand only once. Records with an inconclusive call do not appear. Activity calls are given as the source filed them. The call rests on the fitted dose curve; in most records, active means well fitted inhibition curve with a large enough effect; inconclusive means small, poorly fitted or top-dose-only effect; inactive means flat fitted curve, though single readings scatter.

What was measured:
CRL-7250 = normal cell line; assay: Cytotoxic Profiling of Annotated Libraries Using Quantitative High-Throughput Screening (AID 1296008); conditions: Five cell lines viability, CellTiter-Glo ATP luminescence, 48-72 h; max response: active compounds read low; on max response: on the % scale 0 is the no-effect control and ±100 the full control effect
Method in brief: (§1)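 Cells exposed to compounds for 48 or 72 hr at 37 degrees Celsius. Viability read as ATP-coupled luminescence with CellTiter-Glo after 10 min at room temperature.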

HaCat [1] = assay: as above; conditions: Five cell lines viability, CellTiter-Glo ATP luminescence, 48-72 h; max response: active compounds read low
Method in brief: as §1

NIH3T3 = assay: as above; conditions: Five cell lines viability, CellTiter-Glo ATP luminescence, 48-72 h; max response: active compounds read low
Method in brief: as §1

HACAT [2] = assay: qHTS assay to identify novel small-molecules to repurpose for Merkel cell carcinoma treatment (AID 1296009); conditions: MCC and control cell lines, CellTiter-Glo viability, 72 h; at 44.8 µM (top of the series) unless noted
Method in brief: (§2)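 Dose-response viability screen; 72 hr exposure at 37 degree celsius; CellTiter-Glo added, 10 min room temperature, luminescence read; RLUs scaled between no-cell and DMSO wells.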

MCC-13 = assay: as above; conditions: MCC and control cell lines, CellTiter-Glo viability, 72 h; series mostly up to 46 µM
Method in brief: as §2

MCC-26 = assay: as above; conditions: MCC and control cell lines, CellTiter-Glo viability, 72 h; series mostly up to 46 µM
Method in brief: as §2

PC26 = assay: qHTS profiling for inhibitors of Plasmodium falciparum proliferation (AID 504749); conditions: P. falciparum in erythrocytes, SYBR Green DNA, 72 h; series mostly up to 28.7 µM
Method in brief: (§3)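 Each compound contacts P. falciparum-infected red blood cells for 72 h at 37 C; lysis buffer (Tris, EDTA, saponin, Triton X, SYBR Green I) is added and fluorescence measured next morning; values normalized to controls.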

W2 = assay: as above; conditions: P. falciparum in erythrocytes, SYBR Green DNA, 72 h; series mostly up to 28.7 µM
Method in brief: as §3

P93_24 = assay: as above; conditions: P. falciparum in erythrocytes, SYBR Green DNA, 72 h; series mostly up to 28.7 µM
Method in brief: as §3

P94_40 = assay: as above; conditions: P. falciparum in erythrocytes, SYBR Green DNA, 72 h; series mostly up to 28.7 µM
Method in brief: as §3

PAD = assay: as above; conditions: P. falciparum in erythrocytes, SYBR Green DNA, 72 h; series mostly up to 28.7 µM
Method in brief: as §3

PC15 = assay: as above; conditions: P. falciparum in erythrocytes, SYBR Green DNA, 72 h; series mostly up to 28.7 µM
Method in brief: as §3

PC49 = assay: as above; conditions: P. falciparum in erythrocytes, SYBR Green DNA, 72 h; series mostly up to 28.7 µM
Method in brief: as §3

SC27B = assay: as above; conditions: P. falciparum in erythrocytes, SYBR Green DNA, 72 h; series mostly up to 28.7 µM
Method in brief: as §3

TAB109 = assay: as above; conditions: P. falciparum in erythrocytes, SYBR Green DNA, 72 h; series mostly up to 28.7 µM
Method in brief: as §3

TAB165 = assay: as above; conditions: P. falciparum in erythrocytes, SYBR Green DNA, 72 h; series mostly up to 28.7 µM
Method in brief: as §3

KB-3-1 = assay: Cytotoxic Profiling of Annotated Libraries Using Quantitative High-Throughput Screening (AID 1296008); conditions: Five cell lines viability, CellTiter-Glo ATP luminescence, 48-72 h; max response: active compounds read low; on max response: on the % scale 0 is the no-effect control and ±100 the full control effect
Method in brief: as §1

HEK293 = assay: as above; conditions: Five cell lines viability, CellTiter-Glo ATP luminescence, 48-72 h; max response: active compounds read low
Method in brief: as §1
Further: nearly all actives have a fitted effect of over 60% in size.
Potency means the concentration at half of the fitted maximal effect.

CC=CCC=CCCC(=O)[C@H]1O[C@@H]1C(N)=O
inactive: outcome (CRL-7250) | outcome (HaCat [1]) | max response (NIH3T3) 1.26% | outcome (HACAT [2]) | Potency (MCC-13) | Potency (MCC-26)

Cc1c(O)cccc1C(=O)N[C@@H](CSc1ccccc1)[C@H](O)CN1C[C@H]2CCCC[C@@H]2C[C@@H]1C(=O)NC(C)(C)C
inactive: Potency (MCC-13) | Potency (MCC-26)

COCCCCC(=NOCCN)c1ccc(C(F)(F)F)cc1
active: Potency (PC26) 6.75 µM | Potency (W2) 2.69 µM

CCCCCN(C)CCC(O)(P(=O)(O)O)P(=O)(O)O
inactive: outcome (P93_24) | Potency (P94_40) | outcome (PAD) | outcome (PC15) | Potency (PC26) | outcome (PC49) | Potency (SC27B) | outcome (TAB109) | Potency (TAB165) | Potency (W2) | Potency (MCC-13) | Potency (MCC-26)

O=C(N[C@@H](c1ccccc1)[C@@H]1CCCCN1)c1cccc(C(F)(F)F)c1Cl
inactive: max response (HaCat [1]) 4.43% | max response (KB-3-1) -7.93% | max response (NIH3T3) -0.909% | Potency (MCC-13) | Potency (MCC-26)

Cc1ccc(F)c(NC(=O)Nc2ccc(-c3cccc4[nH]nc(N)c34)cc2)c1
inactive: max response (HaCat [1]) 2.26% | max response (NIH3T3) -7.65% | Potency (MCC-13)

COCCOC(=O)C1=C(C)NC2=C(C(=O)CC(c3ccccc3OC)C2)C1c1cccc(O)c1 (stereo not given)
inactive: max response (HaCat [1]) -1.34% | max response (KB-3-1) -11.3% | Potency (MCC-13) | Potency (MCC-26)

CC1(C)CCC2=C(O1)c1ccccc1C(=O)C2=O
inactive: outcome (HaCat [1]) | max response (KB-3-1) 7.27% | outcome (HACAT [2]) | Potency (MCC-26)

CN(C)Cc1ccc(-c2nc3cccc4c3n2CCNC4=O)cc1
inactive: max response (HaCat [1]) -6.01% and -9.35% | max response (NIH3T3) -8.05% and -9.14% | Potency (MCC-13) | Potency (MCC-26)

CC=CCC(C)C(O)C1C(=O)NC(CC)C(=O)N(C)CC(=O)N(C)C(CC(C)C)C(=O)NC(C(C)C)C(=O)N(C)C(CC(C)C)C(=O)NC(C)C(=O)NC(C)C(=O)N(C)C(CC(C)C)C(=O)N(C)C(CC(C)C)C(=O)N(C)C(C(C)C)C(=O)N1C (stereo not given)
inactive: outcome (HACAT [2]) | Potency (MCC-13) | Potency (MCC-26)

c1ccc2c(Cc3c[nH]c4ccccc34)c[nH]c2c1
inactive: outcome (HaCat [1]) | max response (KB-3-1) -13.3% | outcome (HACAT [2]) | Potency (MCC-13) | Potency (MCC-26)

Clc1ccc(C(c2ccc(Cl)cc2)n2cc[n+](CC(OCc3ccc(Cl)cc3Cl)c3ccc(Cl)cc3Cl)c2)cc1 (stereo not given)
inactive: Potency (MCC-13) | Potency (MCC-26)
active: Potency (HEK293) 14.8 µM | Potency (KB-3-1) 18.7 µM

C[C@]12CC[C@@H]3c4ccc(O)cc4C[C@@H](CCCCCCCCCS(=O)CCCC(F)(F)C(F)(F)F)[C@H]3[C@H]1CC[C@H]2O (stereo not given in full)
inactive: max response (HaCat [1]) 0.837% | max response (KB-3-1) 4.81% | outcome (NIH3T3) | Potency (MCC-13) | Potency (MCC-26)

COc1cccc2c1CCCC2CCCN1CCN(C2CCCCC2)CC1 (stereo not given)
active: Potency (HEK293) 14.8 µM
inactive: max response (HaCat [1]) -16.8% | Potency (MCC-13) | Potency (MCC-26)

Oc1ccc(C2=Cc3ccc(O)cc3OC2)cc1
active: Potency (HEK293) 9.35 µM | Potency (KB-3-1) 16.6 µM | Potency (NIH3T3) 7.43 µM | Potency (MCC-13) 10.5 µM | Potency (MCC-26) 20.9 µM

CNC(=O)c1ccccc1Sc1ccc2c(C=Cc3ccccn3)n[nH]c2c1
inactive: Potency (MCC-26)
active: Potency (HEK293) 14.8 µM | Potency (NIH3T3) 3.72 µM

NS(=O)(=O)c1ccc(NC2=CC(=O)c3ccccc3C2=O)cc1
inactive: outcome (HaCat [1]) | max response (KB-3-1) 7.69% | max response (NIH3T3) -17.3% | outcome (HACAT [2]) | Potency (MCC-26)

CC(=NNC(=S)N1CCC1)c1ccccn1
active: Potency (HEK293) 0.0042 µM | Potency (NIH3T3) 0.0187 µM | Potency (MCC-13) 0.0743 µM | Potency (MCC-26) 0.418 µM

NC(=O)c1cccc2[nH]c(-c3ccc([C@H]4CCCN4)cc3F)nc12
inactive: max response (KB-3-1) -3.95% | max response (NIH3T3) 0.71% | Potency (MCC-13) | Potency (MCC-26)

CC(C)=CC[C@@H](O)C1=CC(=O)c2c(O)ccc(O)c2C1=O
inactive: outcome (HaCat [1]) | max response (KB-3-1) 6.3% | max response (NIH3T3) 4.11% | outcome (HACAT [2]) | Potency (MCC-13) | Potency (MCC-26)

Nc1ncnc2c1nc(Cl)n2[C@@H]1O[C@H](CO)[C@@H](O)[C@@H]1O
active: Potency (HaCat [1]) 14.8 µM
inactive: max response (HEK293) 0.527% | Potency (MCC-13) | Potency (MCC-26)

C[N+](C)(C)CC(=O)O
inactive: Potency (MCC-13) | Potency (MCC-26)

C[C@H](NC(=O)C(=O)Nc1ccccc1C(C)(C)C)C(=O)N[C@@H](CC(=O)O)C(=O)COc1c(F)c(F)cc(F)c1F
inactive: outcome (HaCat [1]) | outcome (KB-3-1) | outcome (HACAT [2]) | Potency (MCC-26)

Clc1cc(Cl)cc(CNc2ncncc2-c2ccc3c(c2)OCO3)c1
inactive: Potency (MCC-13) | Potency (MCC-26)
active: Potency (HEK293) 20.9 µM

Cc1nnc(C(C)C)n1C1C[C@H]2CC[C@@H](C1)N2CC[C@H](NC(=O)C1CCC(F)(F)CC1)c1ccccc1 (stereo not given in full)
inactive: max response (HaCat [1]) 3.6% | max response (KB-3-1) 3.29% | Potency (MCC-13) | Potency (MCC-26)

O=c1[nH]cnc2c1ncn2[C@H]1CC[C@@H](CO)O1
inactive: Potency (P94_40) | outcome (PAD) | outcome (PC15) | Potency (PC26) | outcome (PC49) | Potency (SC27B) | outcome (TAB109)
active: Potency (W2) 13.5 µM
